# Values without a mark were called inactive. Entries that show only a call come without a potency. Calls of active or inactive are those of the source. Unless noted, calls follow the shape of the dose curve; as a rule, active = well fitted curve in the direction sought with a large enough effect in the repeat runs; inconclusive = weak or mixed curves; inactive = no such curve, though single readings can be large; an effect the other way counts as inactive or inconclusive.
# Legend:
# [1] = qHTS assay to identify small molecule antagonists of the thyroid receptor (TR) signaling pathway - cell viability counter screen (AID 743064); also: nearly all actives have a fitted effect of over 50% in size; also: potency is read from the fitted curve at half-maximal effect
# How it was run: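 Same-well viability check: GH3.TRE-Luc cells stimulated with 1 nM T3 alongside test compound for 23.5 h, followed by CellTiter-Fluor fluorescence.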
# [2] = qHTS assay to identify small molecule antagonists of the thyroid receptor (TR) signaling pathway (AID 743065); also: nearly all actives have a fitted effect of over 55% in size; also: potency is read from the fitted curve at half-maximal effect
# How it was run: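 Antagonism measured as loss of luciferase signal in GH3 cells stably carrying a TRE-luciferase reporter, co-treated with compound and T3 (1 nM final) for 23.5 h at 37 C. Viability was read in the same well by CellTiter-Fluor.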
# [3] = test system: thyroid hormone receptor (rat, GH3 cells); experiment: qHTS assay to identify small molecule agonists of the thyroid receptor (TR) signaling pathway (AID 743066; calls by dose curve)
# [4] = biological target: Estrogen receptor (Homo sapiens) (UniProt P03372); experiment: qHTS assay to identify small molecule antagonists of the estrogen receptor alpha (ER-alpha) signaling pathway (AID 743069; active = well fitted curve in the direction sought with a large enough effect in the signal ratio in the repeat runs, not every such curve was filed as active; inconclusive = weak or mixed curves, or effect the other way; inactive = no such curve, though single readings can be large or run the other way; the % refers to the signal ratio)
# Estrogen receptor (Homo sapiens), sequence (P03372 whole entry, looked up): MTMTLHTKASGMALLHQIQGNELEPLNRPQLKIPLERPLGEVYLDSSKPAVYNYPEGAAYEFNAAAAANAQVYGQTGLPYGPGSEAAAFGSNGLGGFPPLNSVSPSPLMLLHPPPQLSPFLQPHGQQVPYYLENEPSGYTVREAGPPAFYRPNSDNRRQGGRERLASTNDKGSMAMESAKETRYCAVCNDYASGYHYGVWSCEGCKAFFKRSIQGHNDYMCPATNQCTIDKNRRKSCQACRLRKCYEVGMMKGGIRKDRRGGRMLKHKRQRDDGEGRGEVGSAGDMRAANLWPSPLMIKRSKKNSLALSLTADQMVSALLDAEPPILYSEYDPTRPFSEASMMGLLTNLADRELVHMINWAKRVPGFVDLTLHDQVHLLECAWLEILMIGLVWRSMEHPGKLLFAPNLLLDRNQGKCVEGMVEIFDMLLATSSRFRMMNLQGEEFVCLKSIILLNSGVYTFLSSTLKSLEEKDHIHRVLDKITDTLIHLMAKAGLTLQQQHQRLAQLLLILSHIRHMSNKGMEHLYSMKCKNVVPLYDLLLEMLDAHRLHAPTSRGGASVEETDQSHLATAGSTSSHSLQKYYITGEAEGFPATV
# How it was run: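 Compound effects are measured against 17beta-estradiol stimulation in HEK293 cells with a UAS-controlled beta-lactamase reporter for ER-alpha. Exposure lasts 18 hr at 37C; LiveBLAzer B/G FRET substrate follows for 2 hr at room temperature.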
# [5] = qHTS assay to identify small molecule antagonists of the estrogen receptor alpha (ER-alpha) signaling pathway - cell viability counter screen (AID 743074; calls by dose curve;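 also: HEK293 cells carrying ER-alpha-UAS-bla reporter stimulated with 17beta-estradiol; nearly all actives have a fitted effect of over 45% in size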; also: potency is read from the fitted curve at half-maximal effect)
# [6] = biological target: Estrogen receptor (Homo sapiens) (UniProt P03372); experiment: qHTS assay to identify small molecule agonists of the estrogen receptor alpha (ER-alpha) signaling pathway (AID 743075; calls by dose curve; also: potency is read from the fitted curve at half-maximal effect)
# [7] = biological target: Estrogen receptor (Homo sapiens) (UniProt P03372); experiment: qHTS assay to identify small molecule agonists of the estrogen receptor alpha (ER-alpha) signaling pathway using the BG1 cell line (AID 743079); conditions: BG1Luc4E2 cells, ERE-luciferase agonist, 22 h; activation: at 70.3 µM (top of the series); also: nearly all actives have a fitted effect of over 20% in size; also: potency is read from the fitted curve at half-maximal effect
# [8] = qHTS assay to identify small molecule antagonists of the estrogen receptor alpha (ER-alpha) signaling pathway using the BG1 cell line - cell viability counter screen (AID 743081);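 also: compound given together with 17beta-estradiol as the ER stimulus; nearly all actives have a fitted effect of over 45% in size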
# Aromatase (Homo sapiens) = Aromatase (Homo sapiens) (UniProt P11511); experiment: qHTS assay to identify aromatase inhibitors (AID 743083); also: nearly all actives have a fitted effect of over 55% in size; also: potency is read from the fitted curve at half-maximal effect
# Aromatase (Homo sapiens), sequence (P11511 whole entry, looked up): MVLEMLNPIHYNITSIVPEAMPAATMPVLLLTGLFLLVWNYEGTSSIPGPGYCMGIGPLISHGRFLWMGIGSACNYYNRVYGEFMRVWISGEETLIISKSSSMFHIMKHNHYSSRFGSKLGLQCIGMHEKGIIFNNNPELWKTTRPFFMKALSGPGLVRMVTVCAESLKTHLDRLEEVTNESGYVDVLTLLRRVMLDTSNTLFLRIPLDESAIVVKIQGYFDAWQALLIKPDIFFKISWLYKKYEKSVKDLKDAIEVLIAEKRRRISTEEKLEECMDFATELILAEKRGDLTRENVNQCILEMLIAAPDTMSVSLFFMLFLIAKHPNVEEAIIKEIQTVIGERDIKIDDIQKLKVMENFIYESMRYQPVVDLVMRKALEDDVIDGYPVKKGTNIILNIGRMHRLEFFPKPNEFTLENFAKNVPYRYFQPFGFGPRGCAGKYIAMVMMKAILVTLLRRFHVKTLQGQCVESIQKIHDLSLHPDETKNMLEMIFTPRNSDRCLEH
# [9] = qHTS assay to identify aromatase inhibitors - cell viability counter screen (AID 743084);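 also: cells stimulated with testosterone during compound exposure; nearly all actives have a fitted effect of over 55% in size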
# [10] = qHTS assay to identify small molecule that activate the aryl hydrocarbon receptor (AhR) signaling pathway - cell viability counter screen (AID 743086);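 also: HepG2 liver cells carrying the AhR DRE luciferase reporter; nearly all actives have a fitted effect of over 45% in size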
# How it was run: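 Cytotoxicity counter screen: CellTiter-Fluor signal (30 min, 37 C) in 4000 HepG2 cells/well carrying the DRE-luciferase reporter, following 24 h compound exposure at 37 C.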
# [11] = biological target: Peroxisome proliferator-activated receptor gamma (Homo sapiens) (UniProt P37231); experiment: qHTS assay to identify small molecule agonists of the peroxisome proliferator-activated receptor gamma (PPARg) signaling pathway (AID 743094; active = well fitted activation curve with a large enough effect in the signal ratio in the repeat runs, not every such curve was filed as active; inconclusive = weak or mixed curves, or effect the other way; inactive = no such curve, though single readings can be large or run the other way; the % refers to the signal ratio)
# Peroxisome proliferator-activated receptor gamma (Homo sapiens), sequence (P37231 whole entry, looked up): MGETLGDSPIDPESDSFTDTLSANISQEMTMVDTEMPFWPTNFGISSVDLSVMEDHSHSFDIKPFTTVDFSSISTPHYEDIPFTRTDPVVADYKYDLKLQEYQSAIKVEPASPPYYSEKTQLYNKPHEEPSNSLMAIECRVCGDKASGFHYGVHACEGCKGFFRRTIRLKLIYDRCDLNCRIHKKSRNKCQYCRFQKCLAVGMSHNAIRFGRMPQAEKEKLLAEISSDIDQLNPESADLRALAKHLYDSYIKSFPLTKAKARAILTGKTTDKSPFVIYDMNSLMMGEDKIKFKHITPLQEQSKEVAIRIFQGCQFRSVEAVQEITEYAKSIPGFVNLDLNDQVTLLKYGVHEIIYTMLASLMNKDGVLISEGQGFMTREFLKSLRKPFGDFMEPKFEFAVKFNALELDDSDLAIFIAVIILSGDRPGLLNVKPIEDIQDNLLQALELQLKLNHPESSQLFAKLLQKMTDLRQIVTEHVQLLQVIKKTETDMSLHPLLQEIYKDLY
# How it was run: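 Stably transfected HEK293H cells (GeneBLAzer PPARg UAS-bla) were incubated with test substances for 17 h at 37C after a 5 h pre-incubation; beta-lactamase activity was then detected by FRET substrate fluorescence.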
# [12] = qHTS assay to identify small molecule phospholipidosis (PLD) inducers (AID 1259344; active = well fitted curve in the direction sought with a large enough effect; inconclusive = small, poorly fitted or top-dose-only effect, or another doubt; inactive = no such curve, though single readings can be large; an effect the other way counts as inactive or inconclusive)
# How it was run: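 Fluorescent phospholipid staining (LipidTOX Red) measured by automated microscopy in fixed HepG2 cells after 24 h treatment; nuclei counterstained with Hoechst 33342; amiodarone as reference inducer.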
# [13] = biological target: Nuclear receptor subfamily 1 group I member 2 (Rattus norvegicus) (UniProt Q9R1A7); experiment: Rat pregnane X receptor (rPXR) activation by small molecules, qHTS assay (AID 1346983); conditions: rPXR luciferase reporter cells, One-Glo luminescence, 24 h; max activation: active compounds read high; also: nearly all actives have a fitted effect of over 20% in size; also: potency is read from the fitted curve at half-maximal effect
# Nuclear receptor subfamily 1 group I member 2 (Rattus norvegicus), sequence (Q9R1A7 whole entry, looked up): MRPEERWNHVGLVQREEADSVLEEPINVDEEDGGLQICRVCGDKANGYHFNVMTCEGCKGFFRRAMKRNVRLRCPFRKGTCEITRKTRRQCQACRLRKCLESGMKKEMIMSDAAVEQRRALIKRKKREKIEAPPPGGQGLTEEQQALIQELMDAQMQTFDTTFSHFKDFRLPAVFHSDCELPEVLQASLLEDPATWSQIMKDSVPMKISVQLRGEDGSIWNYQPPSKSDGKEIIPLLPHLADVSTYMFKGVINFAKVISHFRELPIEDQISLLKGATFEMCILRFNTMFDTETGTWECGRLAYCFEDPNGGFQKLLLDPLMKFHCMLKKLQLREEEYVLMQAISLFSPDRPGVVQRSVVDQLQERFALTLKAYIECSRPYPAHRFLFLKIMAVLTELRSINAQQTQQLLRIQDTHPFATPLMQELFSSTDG
# How it was run: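 Luminescent readout (One-Glo luciferase, 30 min room temperature) followed 24 hr compound treatment at 37 C of rPXR cells plated 2,000 per well and preincubated 5hr; qHTS format with compounds delivered in DMSO.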
# [14] = biological target: Nuclear receptor subfamily 1 group I member 2 (Homo sapiens) (UniProt O75469); experiment: CYP3A4 induction through human pregnane X receptor (PXR) by small molecules, qHTS assay (AID 1346984); also: nearly all actives have a fitted effect of over 40% in size
# How it was run: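 DPX-2 reporter cells; 24h cpd, 37C; Luciferin-IPA 3uM final x3h; One-Glo 30 min RT; lumi read.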
# [15] = biological target: Aryl hydrocarbon receptor (Homo sapiens) (UniProt P35869); experiment: qHTS assay to identify small molecule that activate the aryl hydrocarbon receptor (AhR) signaling pathway (AID 743085); also: nearly all actives have a fitted effect of over 15% in size; also: potency is read from the fitted curve at half-maximal effect;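 as to activation: HG2L7.5c1 human HepG2 liver cells with stably integrated DRE-driven firefly reporter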
# Aryl hydrocarbon receptor (Homo sapiens), sequence (P35869 whole entry, looked up): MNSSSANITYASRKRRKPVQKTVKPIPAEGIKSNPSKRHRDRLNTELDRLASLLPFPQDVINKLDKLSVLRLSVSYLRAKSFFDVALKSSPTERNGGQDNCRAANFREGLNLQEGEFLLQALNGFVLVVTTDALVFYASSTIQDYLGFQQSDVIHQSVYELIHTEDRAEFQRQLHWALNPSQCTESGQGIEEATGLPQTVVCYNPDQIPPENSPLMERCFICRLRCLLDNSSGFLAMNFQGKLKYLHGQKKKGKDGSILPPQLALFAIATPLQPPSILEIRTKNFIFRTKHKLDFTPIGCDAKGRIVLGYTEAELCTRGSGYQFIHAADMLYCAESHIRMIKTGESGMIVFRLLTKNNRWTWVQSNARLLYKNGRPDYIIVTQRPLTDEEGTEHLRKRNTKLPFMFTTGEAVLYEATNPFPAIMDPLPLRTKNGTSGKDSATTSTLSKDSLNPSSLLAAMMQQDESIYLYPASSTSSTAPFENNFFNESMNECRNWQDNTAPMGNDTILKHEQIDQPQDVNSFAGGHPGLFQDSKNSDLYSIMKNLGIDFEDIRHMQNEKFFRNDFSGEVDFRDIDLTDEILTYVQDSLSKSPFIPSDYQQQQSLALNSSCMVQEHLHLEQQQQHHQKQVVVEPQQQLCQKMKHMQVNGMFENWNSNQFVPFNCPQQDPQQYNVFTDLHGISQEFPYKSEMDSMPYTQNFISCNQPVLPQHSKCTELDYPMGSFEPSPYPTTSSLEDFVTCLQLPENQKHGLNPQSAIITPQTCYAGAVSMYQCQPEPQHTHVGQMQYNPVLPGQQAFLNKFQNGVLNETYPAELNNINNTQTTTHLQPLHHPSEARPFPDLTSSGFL
# How it was run: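 Reporter assay in engineered HepG2 line HG2L7.5c1, whose plasmid carries twenty dioxin responsive elements upstream of firefly luciferase. Treatment lasted 24 h at 37C; ONE-Glo luminescence gauged induction.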
# [16] = biological target: Nuclear receptor subfamily 1 group I member 2 (Homo sapiens) (UniProt O75469); experiment: Human pregnane X receptor (PXR) activation by small molecules, qHTS assay (AID 1346985); also: nearly all actives have a fitted effect of over 40% in size
# How it was run: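 DPX-2 cells (HepG2 co-transfected with a PXR response element and a CYP3A4-promoter luciferase construct) were seeded at 2,000 per well, rested 5 hr at 37C, then exposed to DMSO-dissolved compounds for 24 hr. Activation was read as luciferase luminescence.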
# [17] = qHTS assay to identify small molecule antagonists of the estrogen receptor alpha (ER-alpha) signaling pathway using the BG1 cell line (AID 743080; calls by dose curve;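 also: BG1 cells stimulated with 17beta-estradiol alongside compound; nearly all actives have a fitted effect of over 25% in size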; also: potency is read from the fitted curve at half-maximal effect)
# How it was run: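 After 5 days in phenol-red-free 10% charcoal-stripped FBS medium, BG1-Luc-4E2 cells were seeded, left 24 h at 37 C, co-treated with compounds and 17beta-estradiol for 21.5 h, then assayed for viability and luciferase.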
Structure (SMILES),Potency [1],Potency [2],Potency [3],Potency [4],Potency [5],Potency [6],Potency [7],Potency [8],Potency (Aromatase (Homo sapiens)),Potency [9],Potency [10],Potency [11],Potency [12],max activation [13] [%],Potency [14],Potency [15],Potency [16],Potency [17],Potency [13]
CCN(CC)CCOc1ccc2nc(N(C)C)sc2c1,inactive,inactive,inactive,inactive,inactive,inactive,26.6 µM (active),inactive,inactive,inactive,inactive,inactive,inactive,2.91,inactive,,,,
CO[C@H]1C[C@H](O[C@@H]2/C(C)=C/C[C@@H]3C[C@@H](C[C@]4(CC[C@H](C)[C@@H](C5CCCCC5)O4)O3)OC(=O)[C@@H]3C=C(C)/C(=N/O)[C@H]4OC/C(=C\C=C\[C@@H]2C)[C@]43O)O[C@@H](C)[C@@H]1O,,,,,inactive,,,inactive,inactive,inactive,inactive,,inactive,-0.144,inactive,inactive,inactive,,
CC1CC(OC(=O)C(O)c2ccccc2)CC(C)(C)C1 (stereo not drawn),,,inactive,inactive,inactive,inactive,inactive,inactive,inactive,,inactive,inactive,inactive,-1.68,inactive,,,inactive,
CO[C@H]1O[C@@H]2O[C@@]3(C)CC[C@H]4[C@H](C)CC[C@@H]([C@H]1C)[C@@]24OO3,inactive,,inactive,inactive,inactive,inactive,inactive,inactive,inactive,inactive,inactive,inactive,inactive,-2.27,inactive,inactive,,inactive,
COC(=O)[C@H]1[C@H]2C[C@@H]3c4[nH]c5cc(OC)ccc5c4CCN3C[C@H]2C[C@H](OC)[C@@H]1OC,,inactive,inactive,inactive,inactive,inactive,inactive,inactive,inactive,inactive,inactive,,inactive,6.76,inactive,,,inactive,
CNC(=O)c1c(I)c(C(=O)NCC(=O)Nc2c(I)c(C(=O)O)c(I)c(C(=O)NCCO)c2I)c(I)c(N(C)C(C)=O)c1I,inactive,inactive,inactive,,inactive,,,inactive,,,inactive,,inactive,-3.62,inactive,,,,
O=C1C(=O)c2ncccc2-c2cccnc21,,1.68 µM (active),inactive,inactive,inactive,inactive,,inactive,23.7 µM (active),inactive,,inactive,inactive,-3.81,inactive,6.68 µM (active),,5.96 µM (active),
OC[C@@H](O)C(O)[C@H](O)CO,inactive,inactive,inactive,,inactive,,,inactive,inactive,inactive,inactive,inactive,inactive,-1.82,inactive,inactive,,,
C#C[C@]1(O)CC[C@H]2[C@@H]3CCC4=CC(=O)CC[C@@H]4[C@H]3C(=C)C[C@@]21CC,inactive,,,,inactive,2.39 µM [inconclusive] (active),1.88 µM (active),,inactive,inactive,inactive,inactive,inactive,,inactive,inactive,,,7.94 µM (active)
Cc1cc(C)c(NC(=O)C[C@H](CC(=O)O)c2cccc3ccccc23)c(C(=O)N2CCC3(CCCC3)CC2)c1,,inactive,inactive,inactive,,inactive,29.8 µM (active),inactive,inactive,inactive,inactive,inactive,inactive,1.3,inactive,inactive,,inactive,
CCCOc1ccc2nc(NC(=O)OC)sc2c1,10.6 µM (active),2.37 µM (active),inactive,,inactive,,,inactive,inactive,inactive,inactive,inactive,inactive,,inactive,4.22 µM (active),,,2.51 µM (active)
Nc1ncnc2c1ncn2[C@@H]1O[C@H](COP(=O)(O)OP(=O)(O)OP(=O)(O)O)[C@@H](O)[C@H]1O,,,,,6.01 µM (active),inactive,inactive,inactive,inactive,,inactive,inactive,inactive,2.22,inactive,inactive,inactive,,
COc1cc2c(cc1OC)CC(=O)N(CCCN(C)C[C@H]1Cc3cc(OC)c(OC)cc31)CC2,inactive,inactive,inactive,inactive,inactive,inactive,inactive,inactive,inactive,inactive,inactive,inactive,inactive,-0.416,inactive,inactive,,inactive,
CSc1nc2cc(Oc3cccc(Cl)c3Cl)c(Cl)cc2[nH]1,13.3 µM (active),8.41 µM (active),,,23.9 µM (active),,,,23.7 µM (active),inactive,inactive,inactive,inactive,-0.842,inactive,,,,
